A short description of experiment [1]: NCI Yeast Anticancer Drug Screen. Data for the rad50 strain (AID 155).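 Note: 0% = growth of vehicle-only cultures of the same strain.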 The following applies: S. cerevisiae rad50 strain growth inhibition, active compounds read high. The gist of the method: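 Vehicle-treated cultures provide the reference for the growth inhibition reported for compound-exposed, repair-deficient yeast.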
Experiment [2] in a line: NCI Yeast Anticancer Drug Screen. Data for the mec2-1 strain (AID 157). Conditions: S. cerevisiae mec2-1 strain, active compounds read high. The gist of the method: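 Vehicle-treated cultures served as reference for growth inhibition of compound-exposed mec2-1 yeast.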
A short description of experiment [3]: NCI Yeast Anticancer Drug Screen. Data for the sgs1 mgt1 strain (AID 161).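 Note: 0% = growth of cultures given vehicle only.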 The following applies: S. cerevisiae sgs1 mgt1 strain, active compounds read high. Summed up:
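Test agents were incubated with a DNA-repair-mutant yeast strain. Growth was then read and compared against vehicle-treated controls.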

Experiment [4] can be described thus: NCI Yeast Anticancer Drug Screen. Data for the cln2 rad14 strain (AID 165).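 Note: 0% = growth equal to vehicle treated cultures.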 Conditions: S. cerevisiae cln2 rad14 strain, active compounds read high. Summed up:
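Each compound was tested on cln2 rad14 yeast. Inhibition of growth was calculated against vehicle-exposed controls.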

The nature of experiment [5]: NCI Yeast Anticancer Drug Screen. Data for the bub3 strain (AID 167). Conditions: S. cerevisiae bub3 mutant strain, active compounds read high. Summed up:
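Mutant yeast screening strain plus compound; vehicle-treated cultures serve as the 0% inhibition reference.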

A short description of experiment [6]: NCI Yeast Anticancer Drug Screen. Data for the mlh1 rad18 strain (AID 175). The following applies: S. cerevisiae mlh1 rad18 strain growth inhibition, active compounds read high. Summed up:
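Vehicle-treated cultures served as the reference for growth inhibition in a yeast strain carrying DNA damage repair alterations exposed to each compound.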

[7] abbreviates: at 5.0 µM (retest, dose inferred, filed as 0.5).
The mark [8] stands for this setting: at 50.0 µM (retest, dose inferred, filed as 5.0).

About 79,000 compounds went through this panel and 15% of them were active in at least one assay; those are over-represented in the sample as a whole. A number with no mark means an inactive call. Activity calls are given as the source filed them. Cut-off read from the data, not from the text of the source: active = growth inhibition above about 70%; inactive = the rest.

As to `O=C(CSC1=NNC2(C(=O)N1)c1ccccc1-c1ccccc12)NC(=S)Nc1ccccc1`, the growth inhibition in experiment [1] (setting [7]) is -3%; in experiment [1] (setting [8]), 95% (active); in experiment [1] (at 50.0 µM) it was 96.2% (active); in experiment [2] (setting [7]), -15%; in experiment [2] (setting [8]), 90% (active); in experiment [2] (at 50.0 µM), 97% (active). Moreover, the growth inhibition in experiment [3] (setting [7]) is -7%; in experiment [3] (setting [8]), 96% (active); in experiment [3] (at 50.0 µM), 98% (active); in experiment [4] (setting [7]) it was -8%; in experiment [4] (setting [8]), 86% (active); in experiment [4] (at 50.0 µM) it was 96.4% (active). The growth inhibition in experiment [5] (setting [7]) is -16%; in experiment [5] (setting [8]), 94% (active); in experiment [5] (at 50.0 µM), 97.5% (active); in experiment [6] (setting [7]), -24%; in experiment [6] (setting [8]), 95% (active); in experiment [6] (at 50.0 µM), 97% (active).
As for `CCS(CC)(CC)CC1CCCC2=CCC(P(=O)(c3ccccc3)c3ccccc3)CC21` (configuration not stated), the growth inhibition in experiment [1] (setting [7]) was 5%; in experiment [1] (setting [8]), 5%; in experiment [1] (at 50.0 µM) it was 87.2% (active); in experiment [2] (setting [7]), 18%; in experiment [2] (setting [8]), 18%; in experiment [2] (at 50.0 µM), 78.7% (active). Further, the growth inhibition in experiment [3] (setting [7]) is 11%; in experiment [3] (setting [8]) it was 11%; in experiment [3] (at 50.0 µM), 87.8% (active); in experiment [4] (setting [7]), 5%; in experiment [4] (setting [8]) it was 5%; in experiment [4] (at 50.0 µM), 24.2%. The growth inhibition is -8% in experiment [5] (setting [7]); -8% in experiment [5] (setting [8]); 67.8% in experiment [5] (at 50.0 µM); -9% in experiment [6] (setting [7]); -9% in experiment [6] (setting [8]); 71.7% (active) in experiment [6] (at 50.0 µM).
On to `NNc1cc([N+](=O)[O-])ccc1Cl`, for which the growth inhibition in experiment [1] (setting [7]) was 5%; in experiment [1] (setting [8]), 93% (active); in experiment [1] (at 50.0 µM) it was 88.5% (active); in experiment [2] (setting [7]) it was 6%; in experiment [2] (setting [8]), 68%; in experiment [2] (at 50.0 µM), 91.2% (active). The growth inhibition in experiment [3] (setting [7]) was -8%; in experiment [3] (setting [8]), 84% (active); in experiment [3] (at 50.0 µM), 90.8% (active); in experiment [4] (setting [7]) it was 4%; in experiment [4] (setting [8]), 38%; in experiment [4] (at 50.0 µM), 68%. The growth inhibition in experiment [5] (setting [7]) is 24%; in experiment [5] (setting [8]), 94% (active); in experiment [5] (at 50.0 µM) it was 95.1% (active); in experiment [6] (setting [7]), -20%; in experiment [6] (setting [8]), 95% (active); in experiment [6] (at 50.0 µM), 98.5% (active).
For the compound `CC(C)(C)CC(C)(C)c1ccc(OCCSC(=N)N)cc1`, the growth inhibition is 95% (active) in experiment [1] (setting [7]); 100% (active) in experiment [1] (setting [8]); 99.3% (active) in experiment [1] (at 50.0 µM); 99% (active) in experiment [2] (setting [7]); 100% (active) in experiment [2] (setting [8]); 99.6% (active) in experiment [2] (at 50.0 µM). Moreover, the growth inhibition in experiment [3] (setting [7]) was 75% (active); in experiment [3] (setting [8]) it was 99% (active); in experiment [3] (at 50.0 µM) it was 99.2% (active); in experiment [4] (setting [7]) it was 99% (active); in experiment [4] (setting [8]) it was 99% (active); in experiment [4] (at 50.0 µM), 98.6% (active). The growth inhibition is 99% (active) in experiment [5] (setting [7]); 100% (active) in experiment [5] (setting [8]); 99.4% (active) in experiment [5] (at 50.0 µM); 99% (active) in experiment [6] (setting [7]); 99% (active) in experiment [6] (setting [8]); 99.2% (active) in experiment [6] (at 50.0 µM).
Regarding `CCC[CH2][Ge]([CH2]CCC)([CH2]CCC)[O]C(C)=O`, the growth inhibition in experiment [1] (setting [7]) was 2%; in experiment [1] (setting [8]) it was 9%; in experiment [1] (at 50.0 µM), 54.1%; in experiment [2] (setting [7]), 0%; in experiment [2] (setting [8]), 19%; in experiment [2] (at 50.0 µM), 27.3%. The growth inhibition in experiment [3] (setting [7]) is 4%; in experiment [3] (setting [8]) it was 21%; in experiment [3] (at 50.0 µM), 61.8%; in experiment [4] (setting [7]) it was 1%; in experiment [4] (setting [8]) it was -1%; in experiment [4] (at 50.0 µM), 70.8% (active). Besides, the growth inhibition in experiment [5] (setting [7]) was -2%; in experiment [5] (setting [8]), 6%; in experiment [5] (at 50.0 µM), 19.2%; in experiment [6] (setting [7]) it was 2%; in experiment [6] (setting [8]) it was 11%; in experiment [6] (at 50.0 µM), 52.8%.
For `COC1/C=C/OC2(C)Oc3c(C)c(OC(C)=O)c4c(c3C2=O)C(=O)C=C(NC(=O)/C(C)=C\C=C\C(C)C(O)C(C)C(O)C(C)C(OC(C)=O)C1C)C4=O` (configuration not stated), the growth inhibition in experiment [1] (setting [7]) was 6%; in experiment [1] (setting [8]), 70% (active); in experiment [1] (at 50.0 µM) it was 53.4%; in experiment [2] (setting [7]), -44%; in experiment [2] (setting [8]), 87% (active); in experiment [2] (at 50.0 µM) it was 50%. The growth inhibition in experiment [3] (setting [7]) is 1%; in experiment [3] (setting [8]), 52%; in experiment [3] (at 50.0 µM) it was 6%; in experiment [4] (setting [7]), 3%; in experiment [4] (setting [8]), 96% (active); in experiment [4] (at 50.0 µM), 69.8%. In addition, the growth inhibition in experiment [5] (setting [7]) was 0%; in experiment [5] (setting [8]) it was 85% (active); in experiment [5] (at 50.0 µM), 42.6%; in experiment [6] (setting [7]), 5%; in experiment [6] (setting [8]), 90% (active); in experiment [6] (at 50.0 µM), 46.5%.
`CN(C)CCC(=O)/C=C/c1ccccc1`: the growth inhibition was -2% in experiment [1] (setting [7]); 3% in experiment [1] (setting [8]); 53% in experiment [1] (at 50.0 µM); -1% in experiment [2] (setting [7]); 5% in experiment [2] (setting [8]); 38% in experiment [2] (at 50.0 µM). Also, the growth inhibition in experiment [3] (setting [7]) is -3%; in experiment [3] (setting [8]) it was 1%; in experiment [3] (at 50.0 µM) it was 75.9% (active); in experiment [4] (setting [7]), -2%; in experiment [4] (setting [8]), 1%; in experiment [4] (at 50.0 µM) it was 38.1%. The growth inhibition is -3% in experiment [5] (setting [7]); 11% in experiment [5] (setting [8]); 61% in experiment [5] (at 50.0 µM); -3% in experiment [6] (setting [7]); 4% in experiment [6] (setting [8]); 63.1% in experiment [6] (at 50.0 µM).
With `NNc1c(Cl)c(F)c(Cl)c(F)c1Cl`, the growth inhibition is 13% in experiment [1] (setting [7]); 17% in experiment [1] (setting [8]); 21.6% in experiment [1] (at 50.0 µM); 5% in experiment [2] (setting [7]); 17% in experiment [2] (setting [8]); 36.5% in experiment [2] (at 50.0 µM). Further, the growth inhibition in experiment [3] (setting [7]) is 4%; in experiment [3] (setting [8]), 26%; in experiment [3] (at 50.0 µM), 47.5%; in experiment [4] (setting [7]), 13%; in experiment [4] (setting [8]), 24%; in experiment [4] (at 50.0 µM) it was 34.2%. For the same compound, the growth inhibition in experiment [5] (setting [7]) is 3%; in experiment [5] (setting [8]), 24%; in experiment [5] (at 50.0 µM) it was 54.7%; in experiment [6] (setting [7]), 17%; in experiment [6] (setting [8]), 24%; in experiment [6] (at 50.0 µM), 66.7%.
In the case of `CCC(=O)N1c2ccccc2CC1c1c[nH]c2ccccc12` (configuration not stated), the growth inhibition was -4% in experiment [1] (setting [7]); 98% (active) in experiment [1] (setting [8]); 95.2% (active) in experiment [1] (at 50.0 µM); -10% in experiment [2] (setting [7]); 98% (active) in experiment [2] (setting [8]); 30.8% in experiment [2] (at 50.0 µM). Besides, the growth inhibition in experiment [3] (setting [7]) is -3%; in experiment [3] (setting [8]), 98% (active); in experiment [3] (at 50.0 µM), 77.4% (active); in experiment [4] (setting [7]), -56%; in experiment [4] (setting [8]), 99% (active); in experiment [4] (at 50.0 µM), 74.5% (active). For the same compound, the growth inhibition in experiment [5] (setting [7]) was -10%; in experiment [5] (setting [8]) it was 78% (active); in experiment [5] (at 50.0 µM), 8.15%; in experiment [6] (setting [7]) it was 1%; in experiment [6] (setting [8]) it was 98% (active); in experiment [6] (at 50.0 µM), 93.3% (active).
